Laboratory results published in PubChem BioAssay (EPA / NIEHS).
“And” between values parts separate entries of the source, which are not always exact repeats. Identical values can stand only once. Records with an inconclusive call do not appear. The source made the active and inactive calls. How the source made its calls: active means hit-call score of the fitted dose curve at least 0.9, where 1 is the maximum; inconclusive means response in the unintended direction; inactive means score below 0.9.

Tests used:
[1] = ATG_XTT_Cytotoxicity: Cytotoxicity Assessment in the Attagene TRANS-FACTORIAL HepG2 Assay (AID 2283584)
In short: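 Viability endpoint from XTT after 24 h chemical exposure of reporter-transfected human HepG2 liver cells; signal loss fitted relative to DMSO negative control.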

[2] = biological target: Cellular tumor antigen p53 (Homo sapiens) (UniProt P04637); test: TOX21_p53_BLA_p2_ratio: Tox21 HCT-116 p53 Agonism Beta-lactamase Assay, Ratio, Phase 2 (AID 2283592)
Chain of Cellular tumor antigen p53 (Homo sapiens) (P04637 whole entry, looked up): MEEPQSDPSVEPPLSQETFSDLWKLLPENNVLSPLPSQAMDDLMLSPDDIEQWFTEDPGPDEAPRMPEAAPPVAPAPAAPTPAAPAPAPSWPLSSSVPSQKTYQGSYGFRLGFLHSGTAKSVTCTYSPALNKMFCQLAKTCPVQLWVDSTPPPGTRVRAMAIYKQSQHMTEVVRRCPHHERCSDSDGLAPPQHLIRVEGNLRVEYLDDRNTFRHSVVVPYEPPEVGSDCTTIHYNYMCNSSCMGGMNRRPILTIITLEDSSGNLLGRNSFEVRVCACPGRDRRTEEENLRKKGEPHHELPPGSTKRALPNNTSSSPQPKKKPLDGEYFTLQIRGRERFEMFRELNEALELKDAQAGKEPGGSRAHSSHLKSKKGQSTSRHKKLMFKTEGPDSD
In short: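 Read-out is the blue/green (460/530 nm, 405 nm excitation) ratio after 2 h CCF4-AM loading, fitted as gain versus DMSO. Compounds, pinned at 217-fold dilution from DMSO stocks, stayed 16 h on HCT-116 beta-lactamase reporter cells seeded 5 h earlier.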

[3] = TOX21_p53_BLA_p3_viability: Viability Assessment in the Tox21 HCT-116 p53 Agonism Beta-lactamase Assay, Phase 3 (AID 2283593);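 further: cells exposed to compound for 16 h before reading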
In short: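 Cellular ATP was quantified by CellTiter-Glo luminescence, read after 30 min at room temperature. Beforehand, HCT116 cells (4000/well) received compound 5 h post-seeding, 217-fold diluted from DMSO, then incubated 16 h at 37C.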

[4] = TOX21_p53_BLA_p4_viability: Viability Assessment in the Tox21 HCT-116 p53 Agonism Beta-lactamase Assay, Phase 4 (AID 2283597);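 further: hits lower the luminescence signal meaning cytotoxicity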
In short: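 Cytotoxicity as reduced cellular ATP (CellTiter-Glo luminescence, 30 min room temperature), measured in the same wells following the CCF4 FRET p53 reading. Human HCT-116 cells received compounds in DMSO (217-fold dilution) for 16 h.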

[5] = biological target: Cellular tumor antigen p53 (Homo sapiens) (UniProt P04637); test: TOX21_p53_BLA_p5_ratio: Tox21 HCT-116 p53 Agonism Beta-lactamase Assay, Ratio, Phase 5 (AID 2283599)
In short: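 Beta-lactamase reporter ratio (blue 460 nm over green 530 nm, 405 nm excitation) after 2 h CCF4-AM loading, in HCT-116 cells exposed 16 h at 37 C to compounds pinned at 217-fold dilution. Increases relative to DMSO baseline scored.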

[6] = TOX21_p53_BLA_p5_viability: Viability Assessment in the Tox21 HCT-116 p53 Agonism Beta-lactamase Assay, Phase 5 (AID 2283600)
In short: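 Viability came from CellTiter-Glo ATP luminescence, read after 30 min at room temperature. Before this, HCT-116 p53-bla cells (4000/well) had 16 hours of compound exposure at 37C, with DMSO stocks diluted 217-fold on transfer.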

[7] = biological target: Cellular tumor antigen p53 (Homo sapiens) (UniProt P04637); test: TOX21_p53_BLA_p4_ratio: Tox21 HCT-116 p53 Agonism Beta-lactamase Assay, Ratio, Phase 4 (AID 2283601)
In short: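 Signal is the blue/green (460nm/530nm) ratio of cleaved versus uncleaved CCF4-AM substrate, read after 2 h substrate loading. Cells were HCT116 carrying the p53-responsive beta-lactamase reporter, dosed 16 h at 37C, 5% CO2; CellTiter-Glo measured in parallel.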

[8] = biological target: Cellular tumor antigen p53 (Homo sapiens) (UniProt P04637); test: TOX21_p53_BLA_p3_ratio: Tox21 HCT-116 p53 Agonism Beta-lactamase Assay, Ratio, Phase 3 (AID 2283596)
In short: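 Cells were seeded at 4000/well, rested 5 h at 37C, then dosed with DMSO compound solutions (217-fold dilution) for 16 h. CCF4-AM substrate was loaded for 2 h at room temperature, and the 460/530 nm emission ratio was fitted for gain of signal versus DMSO.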

[9] = TOX21_p53_BLA_p2_viability: Viability Assessment in the Tox21 HCT-116 p53 Agonism Beta-lactamase Assay, Phase 2 (AID 2283591);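 further: compound exposure lasted 16 h at 37 °C; actives lower the ATP signal meaning cytotoxicity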
In short: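 Cytotoxicity readout: CellTiter-Glo ATP luminescence, 30 min at room temperature, after the beta-lactamase read. Cells were HCT116 exposed 16 h at 37C to compounds pin-transferred at 217-fold dilution from DMSO stocks.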

[10] = Tanguay_ZF_120hpf_MORT_legacy: (Legacy) Oregon State University Tanguay Lab 120 Hour Post-fertilization zebrafish Assay for Mortality (AID 2283633);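 on AC50: fitted as increase in binary mortality versus DMSO negative control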
In short: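 Static waterborne exposure from 6 to 120 hpf at 28C of single dechorionated wild-type (5D) embryos per well, 0.64% DMSO final. Death recorded present/absent by brightfield at 24 and 120 hpf.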

[11] = Tanguay_ZF_120hpf_YSE_legacy: (Legacy) Oregon State University Tanguay Lab 120 Hour Post-fertilization zebrafish Assay for Yolk Sac Edema (AID 2283634)
In short: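 Presence or absence of yolk sac edema was recorded at 120 hpf in surviving larvae. These were wild-type Tropical 5D embryos, chorion removed at 4 hpf, held in static exposure at 28C from 6 hpf with 0.64% DMSO vehicle.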

[12] = Tanguay_ZF_120hpf_AXIS_legacy: (Legacy) Oregon State University Tanguay Lab 120 Hour Post-fertilization zebrafish Assay for Body Axis Malformation (AID 2283635)
In short: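 Binary scoring of axis defects at 120 hpf under brightfield, fitted positive versus DMSO. Tropical 5D embryos, chorion removed by pronase at 4 hpf, were singly exposed in sealed, dark plates at 28C from 6 hpf; DMSO 0.64% final.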

[13] = Tanguay_ZF_120hpf_EYE_legacy: (Legacy) Oregon State University Tanguay Lab 120 Hour Post-fertilization zebrafish Assay for Eye Malformation (AID 2283636);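 further: binary presence or absence of eye malformation scored by brightfield in 120 hpf larvae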
In short: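 Binary brightfield scoring of eye defects at 120 hpf after static exposure from 6 hpf of single pronase-dechorionated wild-type embryos (28C, 0.64% DMSO). Non-mortality endpoints omitted where embryos died; fit vs DMSO.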

[14] = Tanguay_ZF_120hpf_SNOU_legacy: (Legacy) Oregon State University Tanguay Lab 120 Hour Post-fertilization zebrafish Assay for Snout Malformation (AID 2283637)
In short: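 Binary snout-malformation call at 120 hpf in wild-type 5D embryos, chorion removed by pronase, under static exposure from 6 hpf at 28C (0.64% DMSO). Embryos dying by 24 or 120 hpf excluded.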

[15] = Tanguay_ZF_120hpf_JAW_legacy: (Legacy) Oregon State University Tanguay Lab 120 Hour Post-fertilization zebrafish Assay for Jaw Malformation (AID 2283638)
In short: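 Binary jaw-malformation call at 120 hpf by brightfield microscopy. Embryos (Tropical 5D strain, chorion removed at 4 hpf) were dosed statically at 6 hpf, one per well, at 28C with 0.64% DMSO. Embryos that died were not scored.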

[16] = Tanguay_ZF_120hpf_OTIC_legacy: (Legacy) Oregon State University Tanguay Lab 120 Hour Post-fertilization zebrafish Assay for Otic Vesicle Malformation (AID 2283639)
In short: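 Binary scoring of otic vesicle defects at 120 hpf in zebrafish (Tropical 5D) held under static exposure at 28C, sealed and shaded, with final DMSO 0.64%. Embryos dying by 24 or 120 hpf excluded; fitted positively against DMSO.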

[17] = Tanguay_ZF_120hpf_PE_legacy: (Legacy) Oregon State University Tanguay Lab 120 Hour Post-fertilization zebrafish Assay for Pericardial Edema (AID 2283640)
In short: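 Scoring was binary, by brightfield microscopy at 120 hpf, and skipped where mortality occurred. Wild-type embryos were kept under sealed, foil-covered static exposure at 28C in 0.64% (vol/vol) DMSO.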

[18] = Tanguay_ZF_120hpf_SOMI_legacy: (Legacy) Oregon State University Tanguay Lab 120 Hour Post-fertilization zebrafish Assay for Somite Malformation (AID 2283647)
In short: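 Binary somite-defect scoring at 120 hpf, omitted for embryos that died, in wild-type (Tropical 5D) zebrafish with chorion removed by pronase at 4 hpf; static exposure began 6 hpf, single embryos per well, 28C, 0.64% DMSO; fitted positive versus DMSO.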

[19] = Tanguay_ZF_120hpf_PFIN_legacy: (Legacy) Oregon State University Tanguay Lab 120 Hour Post-fertilization zebrafish Assay for Pectoral Fin Malformation (AID 2283648);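 further: each larva judged yes or no for fin defect by brightfield with dead larvae skipped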
In short: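 Pectoral fin malformation was recorded as a binary endpoint at 120 hpf in wild-type Tropical 5D larvae, which had been dechorionated and exposed statically from 6 hpf at 28C in 0.64% DMSO. Dead embryos were excluded.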

[20] = Tanguay_ZF_120hpf_BRAI_legacy: (Legacy) Oregon State University Tanguay Lab 120 Hour Post-fertilization zebrafish Assay for Brain Malformation (AID 2283641)
In short: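 Binary brightfield scoring of brain malformation at 120 hpf in Tropical 5D larvae held under static exposure at 28C (0.64% v/v DMSO), non-mortality endpoints skipped if dead. Positive control: 5uM trimethyltin chloride; fit versus DMSO.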

Measured: AC50

CCCCCCCCCCCCBr
inactive: [1] | [2] | [3] | [4] | [5] | [6] | [7]

CCCCCCCCBr
inactive: [1] | [2] | [8] | [5] | [6]

CC(=O)CN(CC(C)=O)N=O
inactive: [1] | [2] | [3] | [4]

Cc1cc(Cl)ccc1O
inactive: [1] | [2] | [8] | [4] | [5] | [7]

COCCl
inactive: [1] | [2] | [8] | [6] | [7]

O=C(CCl)NCO
inactive: [1] | [2] | [4] | [7]

Cc1ccccc1OP(=O)(Oc1ccccc1C)Oc1ccccc1C
inactive: [1] | [2] | [8] | [4] | [7]

CCN(N=O)C(N)=O
inactive: [1] | [2] | [8] | [6] | [7]

Cl[C@H]1OCCO[C@@H]1Cl
inactive: [1] | [2] | [3] | [8] | [7]

Oc1ccc(Cc2ccc(O)cc2)cc1
inactive: [1] | [2] | [8] | [6]

O=[N+]([O-])c1cccc2ccccc12
inactive: [1] | [2] | [3] | [8] | [7]

Clc1cc(C(Cl)(Cl)Cl)cnc1Cl
inactive: [1] | [2] | [3] | [8] | [6] | [7]

CCOC(=O)CCN(SN(C)C(=O)Oc1cccc2c1OC(C)(C)C2)C(C)C
inactive: [1] | [8] | [6] | [7]

O=C1c2ccccc2C(=O)C1C(=O)C(c1ccccc1)c1ccc(Cl)cc1 (stereo unspecified)
inactive: [1] | [8] | [5] | [6] | [7]
active: [3] 15.9 µM | [4] 37.3 µM

C#CCOC(=O)/C=C(C)/C=C/CC(C)CCCC(C)C (stereo unspecified)
inactive: [1] | [3]

CC(C)(C1CCC(O)CC1)C1CCC(O)CC1 (stereo unspecified)
inactive: [1] | [2] | [4] | [5]

CC(C)CP(=S)(S)CC(C)C
inactive: [1] | [8] | [6] | [7]

CC1(C)[C@H](C(=O)O[C@H](C#N)c2cccc(Oc3ccccc3)c2)[C@@H]1/C=C(\Cl)C(F)(F)F
inactive: [1] | [2] | [3] | [7]

O=C(O)COc1ccc(Cl)cc1
inactive: [1] | [3] | [8]

BrCCCCBr
inactive: [1] | [2] | [4]

CS(=O)(=O)c1ccc(C(=O)C2C(=O)CCCC2=O)c(Cl)c1COCC(F)(F)F
inactive: [1] | [2] | [8] | [5] | [6] | [7]

c1csc(-c2ccc(-c3cccs3)s2)c1
inactive: [1]
active: [2] 50.2 µM | [8] 41.9 µM | [5] 59.3 µM | [7] 46.1 µM

CCCCS(=O)(=O)Cl
inactive: [1] | [8] | [4] | [6]

CC(C)[N+](=O)[O-]
inactive: [1] | [2] | [8] | [5] | [6] | [7]

CCN(CCO)CCO
inactive: [1] | [6] | [7]

CCCCC(CC)C(=O)Cl (stereo unspecified)
inactive: [9] | [2] | [3] | [8] | [6] | [7]

CC(C)C(C)(N)C#N (stereo unspecified)
inactive: [9] | [2] | [3] | [5] | [7]

Oc1c(Cl)cc(Cl)cc1Cl
inactive: [11] | [12] | [13] | [14] | [15] | [16] | [17] | [18] | [19]
active: [10] 24.9 µM

CC(C)(C)c1ccccc1O
not listed: [2] | [3] | [4] | [5] | [6] | [7] | [8] | [9]
inactive: all other assays above

COc1ccccc1N
inactive: [1] | [10] | [11] | [12] | [13] | [14] | [15] | [20] | [19]

CCCCOC(=O)COC(=O)c1ccccc1C(=O)OCCCC
inactive: [2] | [6] | [7]

CCC[CH2][Sn]([Cl])([Cl])[CH2]CCC
active: [9] 552 nM and 2.76 µM | [2] 1.59 µM and 14.3 µM | [3] 2.47 µM and 1.79 µM | [8] 19.6 µM and 20.1 µM | [5] 15 µM and 20.4 µM | [6] 2.75 µM and 2.86 µM | [7] 3.21 µM and 13.9 µM

Cc1cccc(N=Nc2ccc(N(C)C)cc2)c1
inactive: [9] | [2] | [3] | [8] | [4] | [5] | [7]

O=C(Cc1ccccc1)OCCc1ccccc1
inactive: [9] | [2] | [4] | [5] | [6]

Nc1nc(N)nc(Cl)n1
inactive: [2] | [6] | [7]

CC(C)O.CC(C)O.OCCN(CCO)CCO.OCCN(CCO)CCO.[Ti]
inactive: [1] | [10] | [12] | [14] | [15] | [16] | [17] | [20] | [18]

OCCCCO
inactive: [9] | [2] | [8] | [4] | [5] | [6] | [7]

OC[P+](CO)(CO)CO
inactive: [2] | [8] | [5] | [7]

O=C(NC(=O)c1c(F)cccc1F)Nc1cc(Cl)c(F)c(Cl)c1F
inactive: [9] | [2] | [3] | [8] | [4] | [5] | [6] | [7]
